{
  "source": "the supplement of paper PMC6555819",
  "experiment_in_all_cases": "PBM binding z-score (relative to random genomic background probes); higher = stronger binding; sequences stand for … in GC…GCGATTGACAGCGTAGAATGAAGG",
  "key": {"[1]": {"test_system": "FXR:RXRa (NR concentration 270 nM, RXRa partner concentration 90 nM)", "procedure,_shortened": "(§1)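 Antibodies against each partner of ligand-free nuclear receptor dimers (one per run) detected binding on custom Agilent 4×180K protein-binding microarrays after 1 h incubation. The double-stranded probes had 34-nt variable regions carrying direct-repeat seeds, single-nucleotide variants, half-site ablations and random human genomic background sequences. Binding z-scores, from regression-normalized fluorescence, use the random background probes as reference.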"}, "[2]": {"test_system": "LXRa:RXRa (NR concentration 270 nM, RXRa partner concentration 90 nM)", "procedure,_shortened": "as §1"}, "[3]": {"test_system": "LXRa homodimer (NR concentration 270 nM)", "procedure,_shortened": "as §1"}, "[4]": {"test_system": "LXRb:RXRa (NR concentration 270 nM, RXRa partner concentration 90 nM)", "procedure,_shortened": "as §1"}, "[5]": {"test_system": "LXRb homodimer (NR concentration 270 nM)", "procedure,_shortened": "as §1"}, "[6]": {"test_system": "PPARa:RXRa (NR concentration 270 nM, RXRa partner concentration 90 nM)", "procedure,_shortened": "as §1"}, "[7]": {"test_system": "PPARg:RXRa (NR concentration 180 nM, RXRa partner concentration 90 nM)", "procedure,_shortened": "as §1"}, "[8]": {"test_system": "PPARg:RXRa 270nM:90nM, anti-RXR (NR concentration 270 nM, RXRa partner concentration 90 nM)", "procedure,_shortened": "as §1"}, "[9]": {"test_system": "PPARg:RXRa 30nM:10nM, anti-RXR (NR concentration 30 nM, RXRa partner concentration 10 nM)", "procedure,_shortened": "as §1"}, "[10]": {"test_system": "PPARg:RXRa 90nM:30nM, anti-RXR (NR concentration 90 nM, RXRa partner concentration 30 nM)", "procedure,_shortened": "as §1"}, "[11]": {"test_system": "PPARg:RXRa DBDmut IVT, anti-RXR (DBD mutation: RXRa K156A/R161A, NR concentration 270 nM, RXRa partner concentration 90 nM)", "procedure,_shortened": "as §1"}, "[12]": {"test_system": "PPARg:RXRa IVT, anti-PPARg (NR concentration 270 nM, RXRa partner concentration 90 nM)", "procedure,_shortened": "as §1"}, "[13]": {"test_system": "PPARg DBDmut:RXRa IVT, anti-PPARg (DBD mutation: PPARg1 K132A/R137A, NR concentration 270 nM, RXRa partner concentration 90 nM)", "procedure,_shortened": "as §1"}, "[14]": {"test_system": "PPARg DBDmut IVT, anti-PPARg (DBD mutation: PPARg1 K132A/R137A, NR concentration 270 nM)", "procedure,_shortened": "as §1"}, "[15]": {"test_system": "PPARg homodimer (NR concentration 180 nM)", "procedure,_shortened": "as §1"}, "[16]": {"test_system": "PXR:RXRa (NR concentration 270 nM, RXRa partner concentration 90 nM)", "procedure,_shortened": "as §1"}, "[17]": {"test_system": "PXR homodimer (NR concentration 270 nM)", "procedure,_shortened": "as §1"}, "[18]": {"test_system": "RARa:RXR (NR concentration 270 nM, RXRa partner concentration 90 nM)", "procedure,_shortened": "as §1"}, "[19]": {"test_system": "RARa homodimer (NR concentration 270 nM)", "procedure,_shortened": "as §1"}, "[20]": {"test_system": "RARb:RXRa (NR concentration 270 nM, RXRa partner concentration 90 nM)", "procedure,_shortened": "as §1"}},
  "data": [
    {"sequence": "GCGACTGGGACAAAGCAGGTTACCATAAGGTTGG", "values": [
      {"measurement": "PBM binding z-score", "setting": "[1]", "result": -0.198},
      {"measurement": "PBM binding z-score", "setting": "[2]", "result": -0.314},
      {"measurement": "PBM binding z-score", "setting": "[3]", "result": -0.305},
      {"measurement": "PBM binding z-score", "setting": "[4]", "result": -0.479},
      {"measurement": "PBM binding z-score", "setting": "[5]", "result": -0.971},
      {"measurement": "PBM binding z-score", "setting": "[6]", "result": 0.611},
      {"measurement": "PBM binding z-score", "setting": "[7]", "result": 0.76},
      {"measurement": "PBM binding z-score", "setting": "[8]", "result": 0.524},
      {"measurement": "PBM binding z-score", "setting": "[9]", "result": -0.332},
      {"measurement": "PBM binding z-score", "setting": "[10]", "result": -0.0419},
      {"measurement": "PBM binding z-score", "setting": "[11]", "result": 2.44},
      {"measurement": "PBM binding z-score", "setting": "[12]", "result": 1.83},
      {"measurement": "PBM binding z-score", "setting": "[13]", "result": -0.413},
      {"measurement": "PBM binding z-score", "setting": "[14]", "result": -1.3},
      {"measurement": "PBM binding z-score", "setting": "[15]", "result": 0.0292},
      {"measurement": "PBM binding z-score", "setting": "[16]", "result": 0.0506},
      {"measurement": "PBM binding z-score", "setting": "[17]", "result": -0.224},
      {"measurement": "PBM binding z-score", "setting": "[18]", "result": 0.493},
      {"measurement": "PBM binding z-score", "setting": "[19]", "result": -0.37},
      {"measurement": "PBM binding z-score", "setting": "[20]", "result": 0.0729}
    ]},
    {"sequence": "TCGAGTAGGTTAGGGGTATTCAGAATGGCGTCGA", "values": [
      {"measurement": "PBM binding z-score", "setting": "[1]", "result": 0.347},
      {"measurement": "PBM binding z-score", "setting": "[2]", "result": 0.298},
      {"measurement": "PBM binding z-score", "setting": "[3]", "result": -0.105},
      {"measurement": "PBM binding z-score", "setting": "[4]", "result": 1.01},
      {"measurement": "PBM binding z-score", "setting": "[5]", "result": -0.0483},
      {"measurement": "PBM binding z-score", "setting": "[6]", "result": 1.66},
      {"measurement": "PBM binding z-score", "setting": "[7]", "result": 2.37},
      {"measurement": "PBM binding z-score", "setting": "[8]", "result": 3.55},
      {"measurement": "PBM binding z-score", "setting": "[9]", "result": 2.28},
      {"measurement": "PBM binding z-score", "setting": "[10]", "result": 2.99},
      {"measurement": "PBM binding z-score", "setting": "[11]", "result": 2.5},
      {"measurement": "PBM binding z-score", "setting": "[12]", "result": 2.26},
      {"measurement": "PBM binding z-score", "setting": "[13]", "result": 0.429},
      {"measurement": "PBM binding z-score", "setting": "[14]", "result": 0.6},
      {"measurement": "PBM binding z-score", "setting": "[15]", "result": 0.948},
      {"measurement": "PBM binding z-score", "setting": "[16]", "result": 0.383},
      {"measurement": "PBM binding z-score", "setting": "[17]", "result": 0.362},
      {"measurement": "PBM binding z-score", "setting": "[18]", "result": 0.00419},
      {"measurement": "PBM binding z-score", "setting": "[19]", "result": 0.176},
      {"measurement": "PBM binding z-score", "setting": "[20]", "result": 0.589}
    ]},
    {"sequence": "AGAAAGAGGGCAATGAGTTGATAGCACGGGTGGC", "values": [
      {"measurement": "PBM binding z-score", "setting": "[1]", "result": 0.593},
      {"measurement": "PBM binding z-score", "setting": "[2]", "result": 0.892},
      {"measurement": "PBM binding z-score", "setting": "[3]", "result": 0.104},
      {"measurement": "PBM binding z-score", "setting": "[4]", "result": 0.387},
      {"measurement": "PBM binding z-score", "setting": "[5]", "result": 0.472},
      {"measurement": "PBM binding z-score", "setting": "[6]", "result": 1.55},
      {"measurement": "PBM binding z-score", "setting": "[7]", "result": 1.23},
      {"measurement": "PBM binding z-score", "setting": "[8]", "result": 0.938},
      {"measurement": "PBM binding z-score", "setting": "[9]", "result": 0.0317},
      {"measurement": "PBM binding z-score", "setting": "[10]", "result": 0.591},
      {"measurement": "PBM binding z-score", "setting": "[11]", "result": 2.75},
      {"measurement": "PBM binding z-score", "setting": "[12]", "result": 1.6},
      {"measurement": "PBM binding z-score", "setting": "[13]", "result": 0.0853},
      {"measurement": "PBM binding z-score", "setting": "[14]", "result": 0.306},
      {"measurement": "PBM binding z-score", "setting": "[15]", "result": 0.658},
      {"measurement": "PBM binding z-score", "setting": "[16]", "result": 1.84},
      {"measurement": "PBM binding z-score", "setting": "[17]", "result": 4.38},
      {"measurement": "PBM binding z-score", "setting": "[18]", "result": 0.758},
      {"measurement": "PBM binding z-score", "setting": "[19]", "result": 0.0375},
      {"measurement": "PBM binding z-score", "setting": "[20]", "result": 2.46}
    ]},
    {"sequence": "CGTCCAAGATCATAGGAGGTCAGTGAAGACAGAT", "values": [
      {"measurement": "PBM binding z-score", "setting": "[1]", "result": 1.56},
      {"measurement": "PBM binding z-score", "setting": "[2]", "result": 2.77},
      {"measurement": "PBM binding z-score", "setting": "[3]", "result": 1.2},
      {"measurement": "PBM binding z-score", "setting": "[4]", "result": 2.26},
      {"measurement": "PBM binding z-score", "setting": "[5]", "result": 0.134},
      {"measurement": "PBM binding z-score", "setting": "[6]", "result": 2.69},
      {"measurement": "PBM binding z-score", "setting": "[7]", "result": 0.898},
      {"measurement": "PBM binding z-score", "setting": "[8]", "result": 0.559},
      {"measurement": "PBM binding z-score", "setting": "[9]", "result": 0.251},
      {"measurement": "PBM binding z-score", "setting": "[10]", "result": 0.198},
      {"measurement": "PBM binding z-score", "setting": "[11]", "result": 0.389},
      {"measurement": "PBM binding z-score", "setting": "[12]", "result": 1.23},
      {"measurement": "PBM binding z-score", "setting": "[13]", "result": 0.673},
      {"measurement": "PBM binding z-score", "setting": "[14]", "result": 0.577},
      {"measurement": "PBM binding z-score", "setting": "[15]", "result": 1.4},
      {"measurement": "PBM binding z-score", "setting": "[16]", "result": 2.93},
      {"measurement": "PBM binding z-score", "setting": "[17]", "result": 0.844},
      {"measurement": "PBM binding z-score", "setting": "[18]", "result": 2.62},
      {"measurement": "PBM binding z-score", "setting": "[19]", "result": 0.513},
      {"measurement": "PBM binding z-score", "setting": "[20]", "result": 2.25}
    ]}
  ]
}
